Experimental data as given in PubChem BioAssay.
Calls of active or inactive are those of the source.

Tests used:
[1] = binders of probe aFSTL3 on microarray, primary screen, stem cell growth factor project, biochemical, small-molecule microarray, fluorescence 635/667 (AID 1064); conditions: higher = more signal;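 note: measures binding of the biotinylated anti-FSTL3 antibody to printed compounds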
[2] = binders from COS7 lysate, DM2A8 probe, primary screen, torsin A project, cell lysate, small-molecule microarray, fluorescence 635/667 (AID 1065); conditions: higher = more signal, COS7 lysate expressing mutant human TOR1A
[3] = binders of probe aFGF2 on microarray, primary screen, stem cell growth factor project, biochemical, small-molecule microarray, fluorescence 635/667 (AID 1067); conditions: higher = more signal;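 note: measures binding of biotinylated aFGF2 protein to printed compounds on slides; z-score merges feature fluorescence and signal-to-noise across triplicate slides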
[4] = binders of probe aFGF10 on microarray, primary screen, stem cell growth factor project, biochemical, small-molecule microarray, fluorescence 635/667 (AID 1071); conditions: higher = more signal;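 note: score merges 667 nm spot intensity and signal to noise from triplicate slides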
[5] = target: Neurogenic locus notch homolog protein 2 (Homo sapiens) (UniProt Q04721); experiment: Notch2 binders on small-molecule microarrays, primary screen, biochemical, small-molecule microarray, 635 nm fluorescence, stem cell growth factors (AID 1073); conditions: Notch2 binding, higher = more signal
[6] = target: Pro-neuregulin-1, membrane-bound isoform (Homo sapiens) (UniProt Q02297); experiment: NRG1 binders on small-molecule microarrays, primary screen, psychiatric disease protein project, biochemical, small-molecule microarray, fluorescence 635/667 (AID 1075); conditions: NRG1 binding, 635 nm fluorescence, higher = more signal;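 note: score combines 667 nm spot fluorescence with signal to noise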
[7] = test system: Neuregulin-1 EGF-like domain; experiment: binders of neuregulin-1 EGF-like domain, primary screen, biochemical, small-molecule microarray, 635 nm fluorescence (AID 1081); conditions: small-molecule microarray binding, higher = more signal;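 note: binding of the protein to compounds printed on small-molecule microarray slides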
[8] = FRG1 promoter luciferase signal modulators, primary screen, FRG1 inhibition for FSHD, cell-based, C2C12 myotubes, firefly/Renilla luciferase, luminescence (AID 1084); conditions: higher = more signal, called active from +8 up or from −8 down
[9] = binders of probe aFST on microarray, primary screen, stem cell growth factor project, biochemical, small-molecule microarray, fluorescence 635/667 (AID 1086); conditions: higher = more signal;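 note: score merges 667 nm fluorescence with signal-to-noise of each printed compound spot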
[10] = binders of probe aHhip on microarray, primary screen, stem cell growth factor project, biochemical, small-molecule microarray, fluorescence 635/667 (AID 1087); conditions: higher = more signal;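 note: score merges spot fluorescence at 667nm with spot signal to noise ratio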

Pro-neuregulin-1, membrane-bound isoform (Homo sapiens), sequence (Q02297 whole entry, looked up, the tested form may be a part, canonical isoform): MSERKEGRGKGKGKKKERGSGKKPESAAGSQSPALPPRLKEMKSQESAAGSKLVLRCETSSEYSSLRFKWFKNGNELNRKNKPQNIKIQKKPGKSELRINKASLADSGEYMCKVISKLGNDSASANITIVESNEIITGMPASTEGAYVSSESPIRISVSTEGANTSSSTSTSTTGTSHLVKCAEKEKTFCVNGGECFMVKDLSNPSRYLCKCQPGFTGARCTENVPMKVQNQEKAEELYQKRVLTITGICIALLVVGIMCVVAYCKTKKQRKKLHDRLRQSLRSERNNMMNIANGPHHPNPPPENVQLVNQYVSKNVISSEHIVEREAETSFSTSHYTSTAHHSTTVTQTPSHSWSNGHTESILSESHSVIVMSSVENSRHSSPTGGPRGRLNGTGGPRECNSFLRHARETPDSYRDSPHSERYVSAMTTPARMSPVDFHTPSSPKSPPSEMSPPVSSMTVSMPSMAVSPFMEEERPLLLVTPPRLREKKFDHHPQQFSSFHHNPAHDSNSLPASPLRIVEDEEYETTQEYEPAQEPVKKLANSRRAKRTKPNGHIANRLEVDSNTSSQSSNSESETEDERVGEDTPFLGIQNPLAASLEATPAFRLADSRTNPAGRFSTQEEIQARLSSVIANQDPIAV
Neurogenic locus notch homolog protein 2 (Homo sapiens), sequence (Q04721 whole entry, looked up, canonical isoform): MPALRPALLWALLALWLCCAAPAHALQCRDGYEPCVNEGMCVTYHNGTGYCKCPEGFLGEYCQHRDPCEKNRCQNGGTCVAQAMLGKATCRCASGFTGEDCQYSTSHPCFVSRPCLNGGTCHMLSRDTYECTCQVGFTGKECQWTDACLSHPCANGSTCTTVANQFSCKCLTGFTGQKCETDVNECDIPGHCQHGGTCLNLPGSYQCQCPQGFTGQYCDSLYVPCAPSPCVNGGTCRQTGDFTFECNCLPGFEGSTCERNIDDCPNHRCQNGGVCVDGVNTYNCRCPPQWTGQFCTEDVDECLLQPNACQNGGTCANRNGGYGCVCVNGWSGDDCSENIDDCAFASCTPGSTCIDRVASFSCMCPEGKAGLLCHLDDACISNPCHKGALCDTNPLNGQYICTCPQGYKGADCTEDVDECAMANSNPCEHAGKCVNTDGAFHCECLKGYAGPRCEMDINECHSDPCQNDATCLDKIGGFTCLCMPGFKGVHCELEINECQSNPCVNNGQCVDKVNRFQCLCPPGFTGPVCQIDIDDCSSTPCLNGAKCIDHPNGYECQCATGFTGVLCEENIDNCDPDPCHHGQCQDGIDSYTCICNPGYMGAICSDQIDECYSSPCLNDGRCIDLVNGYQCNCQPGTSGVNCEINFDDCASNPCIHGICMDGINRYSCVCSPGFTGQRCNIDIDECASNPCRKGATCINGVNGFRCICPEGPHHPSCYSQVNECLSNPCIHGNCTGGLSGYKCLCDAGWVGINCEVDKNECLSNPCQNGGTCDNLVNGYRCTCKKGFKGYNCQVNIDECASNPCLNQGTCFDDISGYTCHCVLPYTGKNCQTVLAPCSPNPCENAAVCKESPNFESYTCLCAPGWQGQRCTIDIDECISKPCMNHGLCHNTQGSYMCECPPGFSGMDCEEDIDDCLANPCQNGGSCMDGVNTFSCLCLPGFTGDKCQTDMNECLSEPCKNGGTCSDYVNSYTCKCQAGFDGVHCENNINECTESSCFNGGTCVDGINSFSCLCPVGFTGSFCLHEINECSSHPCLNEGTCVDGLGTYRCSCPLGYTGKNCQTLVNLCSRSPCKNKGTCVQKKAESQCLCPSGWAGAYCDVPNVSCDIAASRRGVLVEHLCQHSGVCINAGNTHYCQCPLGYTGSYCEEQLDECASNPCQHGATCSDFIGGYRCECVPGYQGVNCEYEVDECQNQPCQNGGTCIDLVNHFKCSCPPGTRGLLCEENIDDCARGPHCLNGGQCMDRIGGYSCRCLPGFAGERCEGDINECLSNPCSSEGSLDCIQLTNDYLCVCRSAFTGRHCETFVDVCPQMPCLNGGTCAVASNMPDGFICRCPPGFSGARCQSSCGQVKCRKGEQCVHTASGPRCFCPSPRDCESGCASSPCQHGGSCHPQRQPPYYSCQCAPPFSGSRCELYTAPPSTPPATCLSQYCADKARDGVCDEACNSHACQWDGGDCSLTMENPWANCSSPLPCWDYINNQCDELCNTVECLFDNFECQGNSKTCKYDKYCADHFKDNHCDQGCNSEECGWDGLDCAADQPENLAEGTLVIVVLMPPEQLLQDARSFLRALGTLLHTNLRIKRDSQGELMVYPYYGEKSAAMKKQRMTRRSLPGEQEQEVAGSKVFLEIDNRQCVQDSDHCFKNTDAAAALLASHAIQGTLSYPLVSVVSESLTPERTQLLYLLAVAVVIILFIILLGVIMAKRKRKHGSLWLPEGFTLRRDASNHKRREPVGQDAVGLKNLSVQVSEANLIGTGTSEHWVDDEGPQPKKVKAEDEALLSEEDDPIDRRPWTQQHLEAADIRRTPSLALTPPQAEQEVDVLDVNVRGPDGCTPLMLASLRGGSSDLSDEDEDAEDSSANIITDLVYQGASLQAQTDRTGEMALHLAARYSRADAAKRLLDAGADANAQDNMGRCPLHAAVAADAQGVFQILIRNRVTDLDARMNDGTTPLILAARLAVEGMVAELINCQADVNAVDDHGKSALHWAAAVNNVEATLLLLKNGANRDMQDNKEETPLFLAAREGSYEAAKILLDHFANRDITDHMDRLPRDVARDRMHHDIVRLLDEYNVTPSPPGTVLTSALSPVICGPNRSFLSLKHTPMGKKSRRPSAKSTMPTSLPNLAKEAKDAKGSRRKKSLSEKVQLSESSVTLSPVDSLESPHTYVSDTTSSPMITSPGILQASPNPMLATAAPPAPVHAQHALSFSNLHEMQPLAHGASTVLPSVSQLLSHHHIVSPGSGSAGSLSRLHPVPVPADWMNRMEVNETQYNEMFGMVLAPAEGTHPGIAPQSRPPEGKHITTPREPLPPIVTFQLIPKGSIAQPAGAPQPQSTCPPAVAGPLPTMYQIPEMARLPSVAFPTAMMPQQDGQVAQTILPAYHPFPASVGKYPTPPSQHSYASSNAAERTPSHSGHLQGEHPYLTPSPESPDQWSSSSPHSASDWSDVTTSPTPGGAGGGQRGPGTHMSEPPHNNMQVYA

Compound	composite z-score [1]	composite z-score [2]	composite z-score [3]	composite z-score [4]	composite z-score [5]	composite z-score [6]	composite z-score [7]	z-score [8]	composite z-score [9]	composite z-score [10]
NC(=O)NCC#Cc1ccc2c(c1)[C@]1(C(=O)N2)[C@H](c2ccc(O)cc2)N2[C@H](c3ccccc3)[C@H](c3ccccc3)OC(=O)[C@H]2[C@@H]1C(=O)N1CCN(c2ncccn2)CC1	0.687	0.585	0.0021	0.516	0.0269	0.302	0.562	-1.09 (inactive)	0.38	-0.191
COc1ccc([Si](C)(C)[C@H]2[C@H](CC(=O)N(CCO)Cc3ccccc3)O[C@@]3(C(=O)N(Cc4cccc(N5C(=O)c6cccc7cccc5c67)c4)c4ccccc43)[C@@H]2C)cc1	-0.184	0.199	-0.0664	0.202	-0.588	0.824	1.2	-3.13 (inactive)	-0.246	-0.236
CN(C)CCCN1C(=O)[C@@]2(c3ccc([N+](=O)[O-])cc3)CC(=O)N(C3CCCCC3)[C@@H]2c2ccc(CO)cc21	-0.363	-0.0124	-0.107	0.251	0.166	-0.483	-1.19	1.19 (inactive)	0.161	-0.353
CCCNC(=O)[C@@]1(c2ccc([N+](=O)[O-])cc2)CC(=O)N(CC23CC4CC(CC(C4)C2)C3)[C@@H]1c1ccc(CO)cc1I	0.188	0.388	-0.0644	0.0889	0.906	0.133	1.01	-2.05 (inactive)	0.171	0.31
CC(C)(C)OC(=O)CC[C@@]1(C(N)=O)N=C(c2ccc(OCCCO)cc2)O[C@@H]1c1ccccc1N=[N+]=[N-]	0.0551	1.86	0.0354	1.23	1.46	0.798	1.36	3.06 (inactive)	0.18	-0.0645
C[N+](C)(C)CCCC[C@@H]1NC(=O)[C@@H]2C[C@H](C(=O)NCCCCCCNC(=O)CS)[C@H](c3cccc(OCCO)c3)N2C1=O	-0.145	0.976	-0.132	-0.459	-0.395	0.612	1.36	-0.944 (inactive)	-0.713	-0.0193
CN(C)CCCC[C@@H]1NC(=O)[C@@H]2C[C@H](C(=O)NCCCCCN)[C@H](c3ccc(O)cc3)N2C1=O	0.591	0.137	-0.043	-0.285	0.235	2.23	0.293	-0.926 (inactive)	0.0993	-0.0324
COCCOC(=O)N1C(=O)[C@@]2(c3cc(C#CCCO)ccc31)[C@H](c1ccc(O)cc1)N1[C@H](c3ccccc3)[C@H](c3ccccc3)OC(=O)[C@H]1[C@@H]2C(=O)N1CCCCCCC1	2.58	1.07	0.2	1.04	1.33	0.853	1.14	-0.73 (inactive)	2	0.7
COCCOC(=O)N1C(=O)[C@@]2(c3ccccc31)[C@H](c1ccc(O)cc1)N1[C@H](c3ccccc3)[C@H](c3ccccc3)OC(=O)[C@H]1[C@@H]2C(N)=O	0.113	0.192	-0.106	-0.304	-0.818	0.178	0.651	-1.16 (inactive)	-0.722	-0.226
COc1cc(NN2C(C(O)c3ccccc3)C=CC3C(=O)N(c4ccccc4)C(=O)C32)cc(OC)c1OC (stereo not given)	-0.0824	0.215	0.135	1.13	1.56	1.87	1.38	0.556 (inactive)	1.08	-0.194
C=C(C(=O)CC[C@@H](OC(=O)c1cccnc1)c1ccc(OCCO)cc1)C(C)C	-0.408	-0.294	-0.113	1.27	-0.121	0.739	1.06	-2.68 (inactive)	0.128	-0.0994
C=C[C@H](C)[C@H](OC(=O)Nc1ccc(OC)cc1)c1ccc(O)c2ccccc12	0.436	-0.0826	-0.121	-0.148	-0.714	-0.322	0.957	3.63 (inactive)	-0.304	-0.124
[N-]=[N+]=NCc1ccccc1C[C@]1(C(=O)N2CCOCC2)N=C(c2ccc(OCCCO)cc2)O[C@H]1c1ccccc1	0.303	0.18	-0.0455	0.686	0.412	0.766	0.542	-3.67 (inactive)	0.912	-0.0994
CC(C)CNC(=O)[C@@]1(C)c2ccccc2C(=O)N(C(C)C)[C@H]1c1ccc(CO)cc1	0.095	-0.456	-0.0803	-0.435	-1.78	0.0276	-0.266	0.0705 (inactive)	-0.37	0.0424
O=C1C2C=CC(C(O)c3ccc(Br)cc3)N(n3cnnc3)C2C(=O)N1Cc1ccccc1 (stereo not given)	-0.0627	0.52	0.0488	0.533	1.3	0.0603	0.722	0.258 (inactive)	0.549	0.134
[N-]=[N+]=Nc1ccccc1C[C@]1(C(=O)N2CCCCC2)N=C(c2ccc(OCCCO)cc2)O[C@H]1c1ccccc1N=[N+]=[N-]	0.368	-0.155	0.14	0.771	1.53	1.71	1.01	-1.68 (inactive)	0.991	-0.305
C=C(CCCC)C(=O)CC[C@H](OC(=O)c1ccccc1-c1ccccc1C(=O)O)c1ccc(CO)o1	-0.619	0.779	-0.0206	1.16	0.455	0.606	1.25	-0.225 (inactive)	0.367	-0.0994
C=C[C@@H](C)[C@@H](OC(=O)Nc1ccc(OC)cc1)c1ccc(O)c2ccccc12	-0.262	0.173	-0.0423	0.245	-0.11	0.543	1.03	2.58 (inactive)	0.105	-0.128
COCCOC(=O)N1C(=O)[C@@]2(c3cc(C#Cc4ccc(OC)cc4)ccc31)[C@H](c1ccc(OCCO)cc1)N1[C@H](c3ccccc3)[C@H](c3ccccc3)OC(=O)[C@H]1[C@@H]2C(=O)N1CCc2cc(OC)c(OC)cc2C1	-0.327	0.514	0.0051	0.214	0.871	0.424	0.981	-0.948 (inactive)	0.225	0.232
CN(C)CCCC[C@@H]1NC(=O)[C@@H]2C[C@H](C(=O)NCCCCCCN)[C@H](c3ccc(O)cc3)N2C1=O	1.95	0.58	0.15	0.727	0.921	1.39	1.44	-0.0024 (inactive)	2.16	0.861
Cc1ccc(S[C@]2(C(=O)NCCCN(C)C)CC(=O)N(Cc3ccccc3)[C@@H]2c2ccc(CO)cc2)cc1	1.15	-0.533	-0.145	-0.193	-1.24	-0.234	-1.11	-1.76 (inactive)	-0.101	-0.409
CN(C)CCCCCCNC(=O)[C@@H]1C[C@@H]2C(=O)NCC(=O)N2[C@@H]1c1cccc(OCCO)c1	-0.131	1.37	0.153	0.816	1.14	0.346	1.26	2.12 (inactive)	0.555	0.164
COC(=O)C(CC#Cc1ccc2c(c1)[C@]1(C(=O)N2)[C@H](C(=O)N2CCCCCCC2)[C@H]2C(=O)O[C@H](c3ccccc3)[C@H](c3ccccc3)N2[C@@H]1c1ccccc1OCCO)C(=O)OC	3.68	2.84	1.03	1.26	1.75	2.65	1.38	0.695 (inactive)	3.61	3.1
C=CCC(OC(C)=O)[C@@H]1[C@@H](N(Cc2ccc(-c3ccccc3)cc2)C(=O)c2ccc(C)cc2)c2cc(OCCCO)ccc2N1C(=O)c1ccc2ccccc2n1 (stereo not given in full)	-0.131	0.42	-0.0434	0.199	0.0291	0.676	-0.325	-1.24 (inactive)	0.13	0.154
Cc1ccc(S[C@]2(C(=O)NCc3ccccc3)CC(=O)N(Cc3cc(C(F)(F)F)cc(C(F)(F)F)c3)[C@@H]2c2ccc(CO)cc2)cc1	-0.989	-0.779	-0.172	-0.596	-0.885	0.57	0.246	-0.588 (inactive)	-0.0847	-0.362
C=CC[C@@]1(C(=O)NCCN2CCOCC2)N=C(c2ccc(OCCCO)cc2)O[C@@H]1c1ccccc1CN=[N+]=[N-]	1	0.812	-0.0524	0.455	0.674	1.26	1.29	-0.484 (inactive)	1.65	0.0989
CC(C)C(=C=CC[C@H](O)c1ccccc1OCCO)CCO	0.0409	-0.0204	-0.152	0.161	-0.679	0.319	0.614	0.129 (inactive)	-0.0031	-0.0994
